# Assay outcomes from PubChem.
# Lassa entry inh = Lassa virus entry inhibition. actives 1.2% (n = 300,000). Lassa virus pseudotype entry inhibition, cell reporter. AID 540256. Potency, µM (doses to about 37.9 µM), actives largely listed as inhibitors; calls by dose curve; tested in HEK293 cells; note: nearly all actives have a fitted effect of over 50% in size
# Marburg entry inh = Marburg virus entry inhibition; Marburg virus pseudotyped entry inhibition, cell reporter; Potency, µM (series often up to 37.8 µM), hits mostly inhibitors; actives 1.8% (n = 300,000); calls by dose curve; tested in HEK293 cells
# Vaccinia Venus = inhibitors of vaccinia virus (Venus reporter). AID 720580. actives 0.46% (n = 330,000). Vaccinia virus Venus reporter expression, fluorescence. Potency, µM (titrated, usually from 36.5 µM), hits mostly inhibitors; calls by dose curve; tested in A549 cells; note: nearly all actives have a fitted effect of over 30% in size
# FMDV inh = antivirals against foot and mouth disease virus; actives 1.2% (n = 410,000); AID 1159524; FMDV antiviral cell-based qHTS; Potency, µM (doses to about 57.9 µM), usual class: inhibitors; calls by dose curve; tested in HEK293T cells; note: read-out not given here; nearly all actives have a fitted effect of over 45% in size
# HCV inh = blocks hepatitis C virus. Huh7.5.1 HCVcc-Cre infection, luciferase reporter, 44 h. actives 3.4% (n = 340,000). AID 651820. Potency, µM (doses to about 41.8 µM), actives largely listed as inhibitors; active = well fitted inhibition curve with a large enough effect; inconclusive = small, poorly fitted or top-dose-only effect, or another doubt; inactive = no such curve, though single readings can be large or run the other way
#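 Antiviral activity was scored by luciferase reporter output from cells infected with HCVcc-Cre (~0.5 moi) in presence of compound, 44 h infection period, cells seeded 1,000/well 4 h prior.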
# VACV mCherry inh = vaccinia inhibition (mCherry reporter); Vaccinia virus mCherry reporter infection, fluorescence; Potency, µM (titrated, usually from 36.5 µM), hits mostly inhibitors; actives 0.63% (n = 310,000); AID 720579; calls by dose curve; tested in A549 cells; note: nearly all actives have a fitted effect of over 35% in size
# Hits are given with their value; i = inactive; ? = inconclusive; nt = not tested or not shown; [ ] = remark or other dose. The list is not random: actives were taken first. Their share in the collection is about 5.3%.
SMILES,Lassa entry inh,Marburg entry inh,Vaccinia Venus,FMDV inh,HCV inh,VACV mCherry inh
Cc1[nH]c2ccccc2c1/C=N/NC(=S)NC(C)C,?,?,i,?,10µM,i
COc1ccc(CCNC(=O)c2cccc(-n3cnc4cccnc43)c2C)cc1OC,i,nt,i,i,nt,i
NC(=O)CCN1CCN(CCOC2Cc3cc(Cl)ccc3Sc3ccccc32)CC1 (stereo not given),?,?,?,i,11µM,i
CCN=C1NN=C(c2cc(C)n(CCc3ccccc3)c2C)CS1,?,?,i,i,i,i
CC(=O)Oc1ccc(-c2csc(Nc3ccccn3)n2)cc1,nt,nt,i,i,nt,?
CCOc1ccc(-c2onc(C(F)(F)F)c2-c2cscn2)c(O)c1,i,i,nt,?,10µM,nt
CCOc1ccc(CNC(=O)c2cnc3sc(N4CCCCCC4)nn3c2=O)cc1OC,i,nt,i,i,nt,i
Ic1ccc(Nc2nc(NCCN3CCOCC3)nc(N3CCOCC3)n2)cc1,nt,nt,i,nt,nt,?
Fc1cccc(CN2CCc3nc(Nc4ccc5c(c4)OCCO5)ncc3C2)c1F,i,nt,i,i,nt,i
COCC1=NC2C(=O)N(C)C(=O)N(CC(C)C)C2=N1 (stereo not given),nt,i,nt,nt,nt,nt
O=C(O)c1ccc(Cn2cc(/C=C\[N+](=O)[O-])c3ccccc32)o1,nt,nt,nt,i,i,nt
Cc1cc([N+](=O)[O-])ccc1NC(=O)Nc1ccc(F)cc1F,?,?,i,?,3.55µM,i
Cc1ccc(-n2cc(CN3CCC(O)(c4ccccn4)CC3)c(-c3ccc(F)cc3)n2)cc1,?,3.98µM,?,i,?,?
O=C1c2ccccc2-c2onc3ccc(NCCCn4ccnc4)c1c23,i,?,i,nt,12.6µM,i
Cc1ccc(C2c3[nH]c4ccccc4c3CCN2C(=O)CCc2ccccc2)cc1 (stereo not given),3.2µM,nt,i,i,nt,i
CCN(CC)c1ccc(/C=N/NC(=O)c2c(Cl)cnn2C)c(O)c1,20.6µM,1.12µM,?,i,3.55µM,1.12µM
Cc1ccc(C)c(N2CCN(C(=O)c3cccn4c(=O)c5ccccc5nc34)CC2)c1,i,nt,?,?,nt,?
Cc1ccc2c(c1)c(=O)c1ccccc1n2CCCC(=O)Nc1cc(Cl)ccc1C,i,nt,i,i,nt,i
c1cc2c3c(c1)CCCN3CCC2,nt,nt,i,nt,nt,i
CCOC(=O)c1sc(N(Cc2ccccc2)C(=O)CCl)nc1C,18.3µM,?,i,?,17.8µM,i
CCCCCCCCCC(=O)N/N=C/c1ccc(C)s1,9.2µM,?,nt,i,i,nt
C[C@@H]1CC[C@H]2C(=O)N(Cc3ccc(Cl)cc3)C[C@@H](O)CN2[C@@H]1c1ccc(Br)cc1,nt,i,nt,nt,nt,nt
Cc1cc(C)c2c(CCl)cc(=O)oc2c1,?,?,?,28.2µM,i,i
Nc1ccc(CCNc2ncnc3c2ncn3[C@@H]2O[C@@H](CO)[C@H](O)[C@@H]2O)cc1,nt,i,nt,nt,nt,nt
Cc1ccc(CNC(=O)CSc2ccc(-c3ccccn3)nn2)cc1,?,?,?,i,i,7.08µM
SMILES,Lassa entry inh,Marburg entry inh,Vaccinia Venus,FMDV inh,HCV inh,VACV mCherry inh
COC(=O)N1C(=O)[C@](Cc2ccccc2)(c2ccccc2)N1C(=O)OC,nt,nt,10µM,?,i,13µM
COCc1ccc(CN2Cc3cc(Cl)ccc3OC(C)C2)o1 (stereo not given),nt,nt,i,i,nt,i
CCOC(=O)c1sc(N(Cc2ccccc2)C(=O)CSc2ncn[nH]2)nc1C,?,i,i,i,?,nt
COc1ccc(CCNC(=O)COc2coc(CN3c4ccccc4CC3C)cc2=O)cc1OC (stereo not given),?,?,i,22.4µM,11.2µM,i
FC(F)(F)c1cccc(Nc2c3c(nc4ccc(Cl)cc24)CCC3)c1,?,?,i[7.34 µM],i,nt,i[7.34 µM]
CCOc1ccccc1N(CC(=O)NCCSCc1ccco1)S(=O)(=O)c1ccccc1,?,?,i,i,12.6µM,i
COc1ccc(CCNC(=O)CCSc2nc(-c3ccco3)cc(C(F)(F)F)n2)cc1,i,i,i,i,?,i[1.46 µM]
CCCCn1c(C)csc1=Nc1cccnc1,i,i,i,i,i,i
O=C(/C=C/c1cn(-c2ccccc2)nc1-c1cccs1)NCCN1CCOCC1,nt,nt,i[7.34 µM],i,14µM,i[7.34 µM]
COc1ccc(C2c3[nH]c4ccccc4c3CC3C(=O)N(CCc4ccc(OC)c(OC)c4)CC(=O)N32)cc1 (stereo not given),nt,nt,nt,i,nt,nt
CC=COC(=O)N[C@@H](c1ccccc1)[C@]1(C(=O)OCC)CCCC1=O,nt,i,nt,nt,nt,nt
CCCCC(CC)CN=C(N)NC(N)=NCCCCCCN=C(N)NC(N)=NCC(CC)CCCC (stereo not given),nt,nt,10µM,?,?,?
COc1ccc(CN2CCOc3ccc(C(O)c4cccnc4)cc3C2)c(OC)c1OC (stereo not given),nt,nt,i,i,nt,i
CN1CCN(C(=O)CCN2C(=O)/C(=C\c3ccc(Cl)cc3Cl)SC2=S)CC1,?,i,i,35µM,i,i
O=C1NCCc2c1[nH]c1c(Cl)ccc(Cl)c21,i,i,i,i,11µM,i
CCCC(=O)N1CCN(c2ccc(NC(=O)c3ccc([N+](=O)[O-])o3)cc2)CC1,?,?,10µM,i,?,10µM
Cc1ccc(O)c(C(=O)c2cnc3c(c2)COc2ccccc2-3)c1,i,i,i,i,10µM,i
CC(C)Oc1ccc(CNC(=S)Nc2ccccc2)cc1Cl,nt,nt,nt,i,i,nt
O=C1c2ccccc2CCCC12N=NCC2c1cccc2ccccc12 (stereo not given),i,?,nt,?,2.82µM,nt
COc1ccc(C2NC(c3ccc4c(c3)OCO4)=CC(c3ccccc3O)N2)cc1OC (stereo not given),nt,nt,i,nt,nt,i
Cc1ccc(NC(=O)COC(=O)c2ccccc2OCC(=O)N(C)C)cc1,nt,nt,i,nt,nt,i
CCOC(=O)c1c(NC(=S)NC(=O)c2ccc(Cn3cc(Cl)cn3)o2)sc2c1CCC(C)C2 (stereo not given),nt,i,28µM,i,?,20µM
CCOc1ccc(C(Nc2cccnc2)c2cc(Cl)c3cccnc3c2O)cc1 (stereo not given),?,?,?,i,?,?
CC(C)CC(=O)Nc1ccc(Oc2ccc(NC(=O)CC(C)C)cc2)cc1,i,i,nt,i,i,nt
CC(=O)c1cc2c(cc1NC(=O)Cn1nc(-c3ccc(C)cc3)ccc1=O)OCO2,i,?,i,i,11µM,?
SMILES,Lassa entry inh,Marburg entry inh,Vaccinia Venus,FMDV inh,HCV inh,VACV mCherry inh
Cc1cc2c(c(=O)n1Cc1ccccc1)[C@H]1O[C@](CCCCN3C(=O)c4ccccc4C3=O)(Cc3cc(C#N)ccc31)O2,nt,i,nt,nt,nt,nt
Cc1ccc(NC(=O)c2c(C)nc3sc(C(=O)NC4CCCC4)c(N)c3c2-c2ccco2)c(C)c1,i,i,i,i,?,i
Cc1cc(C(=O)CSc2nnc(N)s2)c(C)n1CCc1ccc(F)cc1,i,i,nt,i,i,nt
CCOC(=O)c1sc(N(Cc2ccccc2)C(=O)COC(=O)c2ccccc2O)nc1C,i,?,i,i,i,i
O=C(Nc1ccc(OC(F)(F)F)cc1)Nc1cccnc1,nt,nt,nt,i,i,nt
CCCCCCn1c(NCC)nc2c1c(=O)n(C)c(=O)n2C,?,?,?,?,5.6µM,nt
COc1cc(OC)c(OC)cc1CN(C)CC1CCCN(CCc2ccccc2F)C1 (stereo not given),nt,nt,nt,i,14µM,nt
CCOc1cccc(C(=O)Nc2ccccc2N2CCN(C(=O)C(C)C)CC2)c1,?,?,i,i,i,i
